Where “and” joins values, the source holds several entries; their conditions need not be identical. Equal values may be shown once. Screen size: about 5,500 compounds; about 2,000 (36%) were called active. About 18% were inconclusive and are not listed. No stated cut-off is given here; in the data, active means normalized growth mostly below about 0.91 (no sharp cut-off); inconclusive means no clear call, values can overlap the other calls; inactive means mostly above about 0.92. The list shows a part of the results.
Assay: chemical genetic growth profiling, strain panel (AID 1159580);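 further: tested at 20 µM; growth read once vehicle control cultures reached saturation at 30 °C; 1 = growth at the plate median or of vehicle wells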
Conditions: S. cerevisiae deletion strains, growth OD

Measured: normalized growth

C=C[C@H]1CN2CC[C@H]1C[C@H]2[C@H](O)c1ccnc2ccccc12
inactive: locus YAL013W, strain DEP1, stronger effect = lower value 1.01 | locus YAL021C, strain ccr4, stronger effect = lower value 1 | locus YAL026C, strain drs2, stronger effect = lower value 0.995 | locus YAL030W, strain snc1, stronger effect = lower value 0.997 | locus YBL061C, strain skt5, stronger effect = lower value 0.995 | locus YBR009C, strain hhf1, stronger effect = lower value 0.992 | locus YBR021W, strain FUR4, stronger effect = lower value 1.01 | locus YBR023C, strain chs3, stronger effect = lower value 0.992 | locus YBR171W, strain sec66, stronger effect = lower value 1 | locus YBR229C, strain ROT2, stronger effect = lower value 1.01 | locus YBR231C, strain swc5, stronger effect = lower value 0.984 | locus YBR279W, strain paf1, stronger effect = lower value 1 | locus YCL011C, strain gbp2, stronger effect = lower value 1.01 | locus YCL016C, strain dcc1, stronger effect = lower value 0.994 | locus YCL029C, strain bik1, stronger effect = lower value 0.969 | locus YCL061C, strain MRC1, stronger effect = lower value 0.983 | locus YCL069W, strain vba3, stronger effect = lower value 1.01 | locus YCR088W, strain abp1, stronger effect = lower value 1 | locus YDL005C, strain med2, stronger effect = lower value 0.997 | locus YDL035C, strain GPR1, stronger effect = lower value 0.986 | locus YDL040C, strain nat1, stronger effect = lower value 0.999 | locus YDL074C, strain BRE1, stronger effect = lower value 1.04 | locus YDL101C, strain DUN1, stronger effect = lower value 0.988 | locus YDL134C, strain PPH21, stronger effect = lower value 1 | locus YDL185W, strain tfp1, stronger effect = lower value 0.965 | locus YDL192W, strain arf1, stronger effect = lower value 0.979 | locus YDR001C, strain nth1, stronger effect = lower value 0.986 | locus YDR069C, strain doa4, stronger effect = lower value 1.01 | locus YDR101C, strain arx1, stronger effect = lower value 0.985 | locus YDR137W, strain rgp1, stronger effect = lower value 1.02 | locus YDR150W, strain NUM1, stronger effect = lower value 0.966 | locus YDR159W, strain sac3, stronger effect = lower value 0.949 | locus YDR162C, strain NBP2, stronger effect = lower value 1.01 | locus YDR195W, strain ref2 0.959 | locus YDR297W, strain sur2, stronger effect = lower value 1 | locus YDR318W, strain mcm21, stronger effect = lower value 0.989 | locus YDR334W, strain swr1, stronger effect = lower value 1 | locus YDR335W, strain msn5, stronger effect = lower value 0.993 | locus YDR388W, stronger effect = lower value 0.979 | locus YDR392W, strain spt3, stronger effect = lower value 0.999 | locus YDR502C, strain sam2, stronger effect = lower value 0.979 | locus YEL003W, strain gim4, stronger effect = lower value 0.995 | locus YEL037C, strain rad23, stronger effect = lower value 0.993 | locus YEL061C, strain CIN8 (second series), stronger effect = lower value 0.999 | locus YEL061C, strain CIN8, stronger effect = lower value 1 | locus YER015W, strain faa2, stronger effect = lower value 1 | locus YER016W, strain bim1, stronger effect = lower value 0.975 | locus YER110C, stronger effect = lower value 0.976 | locus YER111C, strain swi4, stronger effect = lower value 1.01 | locus YER155C, strain BEM2 (second series), stronger effect = lower value 0.977 | locus YER155C, strain BEM2, stronger effect = lower value 0.98 | locus YER167W, strain BCK2, stronger effect = lower value 1.01 | locus YFR010W, strain ubp6, stronger effect = lower value 1.01 | locus YGL078C, strain dbp3, stronger effect = lower value 0.985 | locus YGL086W, strain mad1, stronger effect = lower value 0.99 | locus YGL167C, strain pmr1, stronger effect = lower value 0.987 | locus YGL173C, strain kem1, stronger effect = lower value 0.977 | locus YGL227W, strain vid30, stronger effect = lower value 1 | locus YGL240W, strain doc1, stronger effect = lower value 0.984 | locus YGL248W, strain PDE1, stronger effect = lower value 1.01 | locus YGL253W, strain hxk2, stronger effect = lower value 1 | locus YGR078C, strain PAC10, stronger effect = lower value 1.01 | locus YGR135W, strain pre9, stronger effect = lower value 0.974 | locus YGR229C, strain SMI1, stronger effect = lower value 1.02 | locus YGR252W, strain gcn5, stronger effect = lower value 0.982 | locus YHR013C, strain ard1, stronger effect = lower value 1 | locus YHR027C, strain rpn1, stronger effect = lower value 0.997 | locus YHR030C, strain SLT2, stronger effect = lower value 1 and 0.969 | locus YHR079C, strain IRE1 (second series), stronger effect = lower value 0.986 | locus YHR079C, strain IRE1, stronger effect = lower value 0.968 | locus YHR094C, strain hxt1, stronger effect = lower value 0.973 | locus YHR129C, strain ARP1, stronger effect = lower value 1.01 | locus YHR142W, strain chs7, stronger effect = lower value 1 | locus YHR200W, strain rpn10, stronger effect = lower value 0.981 | locus YIL066C, strain RNR3, stronger effect = lower value 1 | locus YIL073C, strain SPO22, stronger effect = lower value 0.927 | locus YIL125W, strain kgd1, stronger effect = lower value 0.994 | locus YIR030C, strain dcg1, stronger effect = lower value 0.979 | locus YJL092W, strain hpr5, stronger effect = lower value 0.999 | locus YJL095W, strain BCK1 (second series), stronger effect = lower value 0.998 | locus YJL095W, strain BCK1, stronger effect = lower value 1.04 and 0.962 | locus YJL115W, strain asf1, stronger effect = lower value 1 | locus YJL129C, strain trk1, stronger effect = lower value 0.988 | locus YJL134W, strain LCB3, stronger effect = lower value 0.995 | locus YJL154C, strain vps35, stronger effect = lower value 1 | locus YJL164C, strain tpk1, stronger effect = lower value 1.01 | locus YJL166W, strain qcr8, stronger effect = lower value 0.95 | locus YJL168C, strain set2, stronger effect = lower value 0.986 | locus YJL187C, strain SWE1 (second series), stronger effect = lower value 0.977 | locus YJR043C, strain POL32, stronger effect = lower value 1.01 | locus YJR066W, strain TOR1, stronger effect = lower value 0.942
